Screening results deposited in PubChem by National Center for Advancing Translational Sciences (NCATS).
A selection: hits, their analogues and other compounds. The true share with any hit is near 2.4%.
Cruzain noTriton = qHTS Assay for Promiscuous and Specific Inhibitors of Cruzain (without detergent) | Cruzipain (Trypanosoma cruzi), P25779 | purified cruzain, Z-FR-AMC fluorescence, no detergent | Potency, µM, inactives show max response, negative = inhibition, hits mostly inhibitors | 200,000 compounds, 2.3% hits;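 note: plate controls were enzyme without inhibitor for no effect and buffer without enzyme for full effect; nearly all actives have a fitted effect of over 40% in size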
Target sequence (P25779 123-467 limits assumed): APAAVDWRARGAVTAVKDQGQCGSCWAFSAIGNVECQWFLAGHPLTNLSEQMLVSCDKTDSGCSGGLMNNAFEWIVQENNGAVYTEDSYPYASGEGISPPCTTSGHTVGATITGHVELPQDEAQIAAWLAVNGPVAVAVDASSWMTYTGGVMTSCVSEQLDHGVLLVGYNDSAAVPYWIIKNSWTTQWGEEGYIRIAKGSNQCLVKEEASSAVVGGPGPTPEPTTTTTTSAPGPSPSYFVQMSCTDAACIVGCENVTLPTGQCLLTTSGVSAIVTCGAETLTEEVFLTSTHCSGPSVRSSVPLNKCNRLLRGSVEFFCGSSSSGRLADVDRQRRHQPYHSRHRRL
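Purified cruzain at 1.5 nM, pre-incubated 15 min with compound at room temperature in 100 mM sodium acetate pH 5.5, 5 mM DTT, 0.00005% Triton X-100. Reaction started with 2 uM Z-FR-AMC; AMC fluorescence increase over 60 s gives rate.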
Cruzain Triton = qHTS Assay for Promiscuous and Specific Inhibitors of Cruzain (with detergent) | 200,000 compounds, 0.43% hits | Cruzipain (Trypanosoma cruzi), P25779 | Potency, µM, without a hit: max response, negative = inhibition, actives largely listed as inhibitors | purified cruzain, Z-FR-AMC fluorescence, 0.01% Triton;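 note: plate controls were neutral wells for no effect and buffer without enzyme for full effect; nearly all actives have a fitted effect of over 40% in size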
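Enzyme 1.5 nM, Z-FR-AMC 2 uM, NaOAc 100 mM pH 5.5, DTT 5 mM, Triton X-100 0.01%; 15 min RT compound preincubation; kinetic ex360/em450, 60 s delta.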
* = called active by the depositor; ? = inconclusive. Calls come from the whole dose curve; as a rule, active = well fitted curve in the direction sought with a large enough effect; inconclusive = small, poorly fitted or top-dose-only effect, or another doubt; inactive = no such curve, though single readings can be large; an effect the other way counts as inactive or inconclusive. Potency is the fitted concentration of half-maximal effect.

SMILES	Cruzain noTriton	Cruzain Triton
O=c1oc(-c2ccco2)nc2c1cnn2-c1ccccc1	0%	-2%
CCN1CCN(C(=S)c2ccc(Br)cc2)CC1	4%	4%
COc1cccc2sc(NC(=O)CS(=O)(=O)c3ccc(C)cc3)nc12	?	-2%
CCC(C)NC(=O)CSc1nc2c(sc3ccccc32)c(=O)n1Cc1ccccc1Cl (stereo not given)	11%	5%
Cc1ccc(C(=O)NCC(=O)OCC(=O)Nc2ccc(Cl)cc2C(F)(F)F)cc1C	?	14µM*
COc1cc(Nc2nc(SCC(=O)c3ccc(Cl)c(Cl)c3)nc3ccccc23)cc(OC)c1	6.3µM*	1%
Cc1ccc(OCC(=O)Nc2ccc(O)c(C(=O)O)c2)cc1C	-8%	1%
CC(C)c1ccc(NC(=O)CN2C(=O)COc3ccc(S(=O)(=O)Nc4ccccc4)cc32)cc1	20µM*	-8%
COc1cccc(NC(=O)Cn2c(=O)n(-c3cccc(OC)c3)c(=O)c3c4c(sc32)CCCC4)c1	-2%	-1%
O=S(=O)(O)c1cc(S(=O)(=O)O)c2c(N=Nc3cccc4ccccc34)c(O)ccc2c1	22%	3%
COc1ccc(/C=C2/SC(=O)N(CC(O)Cn3c4ccccc4c4ccccc43)C2=O)cc1 (stereo not given)	10µM*	-5%
COc1ccc(C2c3cccn3CCN2S(=O)(=O)c2ccccc2[N+](=O)[O-])cc1OC (stereo not given)	1%	1%
Cc1ccc(C)c(CN2C(=O)c3ccccc3S(=O)(=O)c3ccc(C(=O)NCCc4ccc(Cl)cc4)cc32)c1	10µM*	5%
COc1ccc(S(=O)(=O)N2CCN(Cc3nc4ccc(C)cc4o3)CC2)cc1OC	?	-1%
CCOC(=O)CNC(=O)Cn1nc(N2CCN(c3ccccc3)CC2)ccc1=O	3%	0%
COc1ccccc1NC(=O)c1sc(NC(=O)c2ccco2)c(C#N)c1C	-5%	-2%
CCOc1ccccc1Nc1sc(C(=O)c2ccc(Cl)cc2)c(N)c1S(=O)(=O)c1ccccc1	3.2µM*	1%
Cc1onc(-c2c(F)cccc2Cl)c1C(=O)Nc1sc2c(c1C#N)CCC(C(C)(C)C)C2 (stereo not given)	10µM*	-4%
O=C(NC(=S)Nc1ccc2c(c1)C(=O)c1ccccc1C2=O)c1ccc(F)cc1	4µM*	0%
Cc1ccccc1NC1=C/C(=N\S(=O)(=O)c2cccs2)c2ccccc2C1=O	?	-5%
O=C(c1ccccc1)[C@H]1[C@H](c2ccccc2)[C@@]2(N=C(c3ccccc3)OC2=O)C2c3ccccc3C=NN21 (stereo not given in full)	10µM*	-7%
CC(=O)Nc1ccc(S(=O)(=O)NNC(=O)c2cc3c4ccccc4n(C)c3s2)cc1	-20%	22µM*
COc1ccccc1Nc1nc(-c2sc(NC(=O)C(C)(C)C)nc2C)cs1	-4%	-2%
CCOc1ccc(CNC(=O)C2CCN(S(=O)(=O)c3cn(C)cn3)CC2)cc1OC	3%	-3%
Cc1onc(-c2c(F)cccc2Cl)c1C(=O)Nc1sc2c(c1C(N)=O)CCC2	?	-15%
SMILES	Cruzain noTriton	Cruzain Triton
CCN(CC)S(=O)(=O)c1ccc(C(=O)OCC(=O)Nc2sc3c(c2C#N)CCCCC3)cc1	?	-10%
CCc1nnc(NC(=O)c2ccc(-c3cc(C(F)(F)F)ccc3Cl)o2)s1	-8%	-4%
Cc1nn(-c2ccccc2)c(/N=C/c2ccc(O)cc2)c1-c1ccccc1	5%	-7%
CCC(=O)N1c2ccccc2CC1C(=O)NCCN1CCN(c2cccc(C)c2C)CC1 (stereo not given)	-4%	-1%
NC(=O)c1ccc(NC(=O)COC(=O)c2c3c(nc4ccccc24)/C(=C\c2cccs2)CCC3)cc1	?	-2%
CCOc1cccc(NC(=O)CSc2nc(C)c3c(c2C#N)CCCC3)c1	7.9µM*	4%
N#Cc1ccc(C(=O)Nc2cc(S(=O)(=O)N3CCCC3)ccc2OCC(F)(F)F)cc1	8%	-1%
COc1ccc(C(=O)c2sc3nc(C)cc(-c4cccs4)c3c2N)cc1	?	-5%
O=C(Cn1ccn(-c2ccc(F)cc2)c(=O)c1=O)NCCc1ccccc1	-7%	0%
CCNc1ncc2nc(-c3ccc(F)cc3)c(=O)n(-c3ccc(OC)cc3)c2n1	1%	-5%
COc1ccccc1C(=O)NC(=S)NNC(=O)c1sc2ccccc2c1Cl	2.5µM*	9%
CCn1c(=N)c(C(=O)OC)cc2c(=O)n3ccccc3nc21	-79%	0.2µM*
O=C(Nc1ccccc1N1CCCC1)c1cccc(-c2cc3ccccc3oc2=O)c1	25µM*	-4%
Cc1cc2nnc(SCC(=O)NCc3cccs3)n2c(N)n1	-8%	1%
O=C(Nc1ccc2nc(-c3ccccc3)[nH]c2c1)c1ccco1	-29%	-2%
Cc1csc(NC(=O)CSc2ncnc3c2cnn3-c2ccccc2Cl)n1	-7%	-2%
COc1ccccc1-c1ccc(/C=C2/C=C(CC(C)C)OC2=O)o1	32µM*	-24%
COc1ccc(C)cc1NC(=O)C1CCN(S(=O)(=O)c2ccc3[nH]c4c(c3c2)CCCCC4)CC1	16µM*	-1%
CCCN(CCC)CCNC(=O)c1sc2nc3n(c(=O)c2c1C)CCCCC3	-2%	-2%
Cc1ccc(-n2c(COCC(=O)O)nc3cccnc32)cc1	1%	2%
